Screens (PubChem)
The list is a sample of the results.
CYP2C9 inhib: inhibitors of human CYP2C9 | CYP2C9 Supersomes, luciferin-H conversion, luminescence | AID 777 | inhibition, % at 5 µM | actives 20% (n = 96,000);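 active = blocking of liver enzyme CYP2C9 beyond about 50% at 5 µM, limit read from the data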
CYP2C9 act: increases human cytochrome P450 2C9 activity; P11712; recombinant CYP2C9, luciferin-H conversion, luminescence; stronger effect = higher value; factor 1 = untreated enzyme, 0 = blocked; activation factor at 5 µM; actives 1.4% (n = 96,000); AID 1024;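 active = activation factor of 2 or more for CYP2C9 at a 5 µM dose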;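 also: 0 = sulfaphenazole-blocked wells and 1 = vehicle-only wells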
PostGolgi yeast: growth inhibition of a yeast mutant, post-Golgi transport screen; actives 0.9% (n = 98,000); inhibition, % at 10 µM; post-Golgi transport phenotypic cell assay;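 also: yeast cells grown in 1536-well plates; yeast grown about 18 h at 30C before absorbance read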
CYP2C19 act: cytochrome P450 2C19 (human) activation | P33261 | recombinant CYP2C19, luciferin-H EGE luminescence; stronger effect = higher value; 0 = fully inhibited enzyme, 1 = untreated enzyme | activation factor at 5 µM | 96,000 tested, under 10 active;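 active = activation factor of at least 2 at 5 µM in the primary screen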;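 also: 0 = wells with 2.5 mM tranylcypromine and 1 = vehicle-only wells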
Target sequence (P33261 whole entry, looked up): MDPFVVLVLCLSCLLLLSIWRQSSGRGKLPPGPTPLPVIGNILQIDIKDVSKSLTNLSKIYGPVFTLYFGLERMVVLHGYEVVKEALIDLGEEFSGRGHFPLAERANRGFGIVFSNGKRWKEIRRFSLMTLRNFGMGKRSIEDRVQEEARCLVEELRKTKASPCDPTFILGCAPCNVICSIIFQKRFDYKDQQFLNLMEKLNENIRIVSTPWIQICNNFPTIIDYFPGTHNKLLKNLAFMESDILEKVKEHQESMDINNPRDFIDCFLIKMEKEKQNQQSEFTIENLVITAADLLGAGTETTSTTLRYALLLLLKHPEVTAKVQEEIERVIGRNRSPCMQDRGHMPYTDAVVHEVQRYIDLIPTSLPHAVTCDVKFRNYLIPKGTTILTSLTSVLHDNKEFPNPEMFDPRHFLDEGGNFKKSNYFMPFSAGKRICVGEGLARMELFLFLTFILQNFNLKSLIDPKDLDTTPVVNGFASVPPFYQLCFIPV
PostGolgi ctrl: growth of the yeast control strain, post-Golgi counter-screen; inhibition, % at 10 µM; actives 5% (n = 98,000); efflux-deficient yeast background strain, growth absorbance A615, 16 h
CYP2C19 inh: human CYP2C19 inhibition; P33261; CYP2C19 Supersomes, luciferin-H EGE luminescence, 30 min; inhibition, % at 5 µM; actives 21% (n = 96,000);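 active = CYP2C19 inhibition above a set limit at 5 µM in the primary screen, cut at about 50% in these data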;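 also: plate controls were negative control wells for no effect and 2.5 mM tranylcypromine positive control for full effect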
The depositor's hits bear a star. Rule as the data show it, unless noted: active = inhibition above about 30%; inactive = the rest.

Screening CCOC(=O)N1CCN(C(=O)c2ccc3c(c2)NC(=O)C(N2CCOCC2)S3)CC1 (stereo not drawn) returned CYP2C9 inhib 7, CYP2C9 act 0.9, PostGolgi yeast -17, CYP2C19 act 0.8, PostGolgi ctrl -9 and CYP2C19 inh 15.
Screening CC1CCN(CCC(=O)N2CCCc3c2c(=O)oc2ccc(O)cc32)CC1 returned CYP2C9 inhib -29, CYP2C9 act 1.3, PostGolgi yeast 7, CYP2C19 act 0.9, PostGolgi ctrl 17 and CYP2C19 inh 6.
`Cc1cc(C(=O)Nc2ccccc2)oc1C` gave CYP2C9 inhib -7, CYP2C9 act 1.1, PostGolgi yeast -3, CYP2C19 act 0.8, PostGolgi ctrl 24 and CYP2C19 inh 24.
Screening CCn1c(Cc2ccc(OC)cc2)nnc1SCC(=O)Nc1cccc(C(=O)OC)c1 returned PostGolgi yeast -7 and PostGolgi ctrl 10.
Screening CCOC(=O)CCC(NC(=O)c1ccc(NCN2C(=O)c3ccccc3C2=O)cc1)C(=O)OCC (stereo not drawn) returned CYP2C9 inhib 55*, CYP2C9 act 0.4, PostGolgi yeast 2, CYP2C19 act 0.8, PostGolgi ctrl 2 and CYP2C19 inh 18.
Screening OCCn1c(SCCOc2ccccc2F)nc2ccccc21 returned CYP2C9 inhib 52*, CYP2C9 act 0.5, PostGolgi yeast 5, CYP2C19 act 0.1, PostGolgi ctrl 41* and CYP2C19 inh 94*.
`CCC(=O)Nc1c(C#N)c2nc3ccccc3nc2n1C1CCCCC1` gave CYP2C9 inhib 29, CYP2C9 act 0.7, PostGolgi yeast 2, CYP2C19 act 1, PostGolgi ctrl 37* and CYP2C19 inh 2.
For CCCCNC(=O)c1onc(CSc2ccccc2C)c1C(=O)O the results were CYP2C9 inhib 59*, CYP2C9 act 0.4, PostGolgi yeast -1, CYP2C19 act 1, PostGolgi ctrl -3 and CYP2C19 inh 0.
`CCCc1nnc(NC(=O)CCC(=O)N2CCCCCC2)s1` gave CYP2C9 inhib -3, CYP2C9 act 1, PostGolgi yeast -2, CYP2C19 act 0.9, PostGolgi ctrl 5 and CYP2C19 inh 8.
COc1ccc(C(=O)NCCc2nnc(SCC(=O)Nc3ccc(Br)cc3)n2C)cc1 was read as CYP2C9 inhib 65*, CYP2C9 act 0.3, PostGolgi yeast -6, CYP2C19 act 0.8, PostGolgi ctrl 4 and CYP2C19 inh 21.
CCCCNC(=O)OCCNC(=O)NC was read as CYP2C9 inhib 5, CYP2C9 act 1, PostGolgi yeast -4, CYP2C19 act 1, PostGolgi ctrl 4 and CYP2C19 inh 3.
O=C(OCc1cc(=O)n2cc(Br)ccc2n1)C1COc2ccccc2O1 (stereo not drawn) was read as CYP2C9 inhib 10, CYP2C9 act 0.9, PostGolgi yeast 3, CYP2C19 act 1, PostGolgi ctrl 5 and CYP2C19 inh -4.
For COc1ccc(OC)c2[nH]c(=O)c(CCNC(=O)c3ccc(S(=O)(=O)N4CCCC4)cc3)cc12 the results were CYP2C9 inhib 62*, CYP2C9 act 0.4, PostGolgi yeast 9, CYP2C19 act 0.6, PostGolgi ctrl 9 and CYP2C19 inh 44.
For CC(=O)Nc1ccc(S(=O)(=O)/N=C2\SCCN2S(=O)(=O)c2ccc(NC(C)=O)cc2)cc1 the results were PostGolgi yeast 12 and PostGolgi ctrl -7.
Screening CCCCOC(=O)CSc1n[nH]c(=O)[nH]c1=O returned CYP2C9 inhib 17, CYP2C9 act 0.8, PostGolgi yeast 0, CYP2C19 act 0.9, PostGolgi ctrl -1 and CYP2C19 inh 7.
`Cc1cc(S(=O)(=O)NCCN2CCOCC2)c(C)s1` gave CYP2C9 inhib -10, CYP2C9 act 1.1, PostGolgi yeast -8, CYP2C19 act 0.7, PostGolgi ctrl 1 and CYP2C19 inh 34.
Cn1ncc(Br)c1C(=O)Nc1ccc(Cl)cn1 was read as CYP2C9 inhib 12, CYP2C9 act 0.9, PostGolgi yeast -4, CYP2C19 act 0.9, PostGolgi ctrl 6 and CYP2C19 inh 12.
`CCOc1ccc(OCCN2C(=O)NC(Cc3c[nH]c4ccccc34)C2=O)cc1` (stereo not drawn) gave CYP2C9 inhib 80*, CYP2C9 act 0.2, PostGolgi yeast -4, CYP2C19 act 0.3, PostGolgi ctrl 19 and CYP2C19 inh 68*.
For Cc1cc(C(F)(F)F)nc(SCC(=O)Nc2cc(C)on2)n1 the results were CYP2C9 inhib 0, CYP2C9 act 1, PostGolgi yeast -6, CYP2C19 act 0.5, PostGolgi ctrl -2 and CYP2C19 inh 52*.
Screening COc1ccc(OC)c(N(CC(=O)N2CCC(C)CC2)S(=O)(=O)c2ccccc2)c1 returned CYP2C9 inhib 52*, CYP2C9 act 0.5, PostGolgi yeast -9, CYP2C19 act 0.7, PostGolgi ctrl 5 and CYP2C19 inh 34.
`O=C(NCc1ccco1)[C@@H]1CCCN1C(=O)c1cccs1` gave CYP2C9 inhib 2, CYP2C9 act 1, PostGolgi yeast -3, CYP2C19 act 0.9, PostGolgi ctrl 6 and CYP2C19 inh 10.
For CCCc1nnc(N2C(=O)c3cccc4cccc(c34)C2=O)s1 the results were CYP2C9 inhib -203, CYP2C9 act 3*, PostGolgi yeast -1, CYP2C19 act 1.1, PostGolgi ctrl 8 and CYP2C19 inh -8.
For COCCN1Cc2cccc(C(=O)N3CCN(c4ccccc4)CC3)c2C1=O the results were CYP2C9 inhib 12, CYP2C9 act 0.9, PostGolgi yeast 3, CYP2C19 act 0.7, PostGolgi ctrl 2 and CYP2C19 inh 29.
`Cc1cc(C)nc(N(C#N)Cc2ccc(Br)cc2)n1` gave CYP2C9 inhib 6, CYP2C9 act 0.9, PostGolgi yeast 3, CYP2C19 act 0.3, PostGolgi ctrl 27 and CYP2C19 inh 68*.
Cc1ccc(C)c(/C(O)=C2/C(=O)C(=O)N(CCN3CCOCC3)C2c2ccco2)c1 (stereo not drawn) was read as CYP2C9 inhib -20, CYP2C9 act 1.2, PostGolgi yeast 2, CYP2C19 act 1, PostGolgi ctrl 26 and CYP2C19 inh -1.
For CCCn1c(=O)c(C(=O)Nc2ccccc2C(=O)OCC)c(O)c2ccccc21 the results were CYP2C9 inhib 2, CYP2C9 act 1, PostGolgi yeast -6, CYP2C19 act 1.1, PostGolgi ctrl -9 and CYP2C19 inh -8.
`Cc1oc(C(=O)O)cc1CSc1nnc(-c2ccccc2)n1C` gave CYP2C9 inhib 29, CYP2C9 act 0.7, PostGolgi yeast 1, CYP2C19 act 1.2, PostGolgi ctrl 1 and CYP2C19 inh -16.
Cc1occc1C(=O)NNC(=S)Nc1cccc([N+](=O)[O-])c1 was read as CYP2C9 inhib 12, CYP2C9 act 0.9, PostGolgi yeast -5, CYP2C19 act 0.8, PostGolgi ctrl 0 and CYP2C19 inh 24.
